The supplement of paper PMC6555819

Tests used:
Experiment in all cases: PBM binding z-score (relative to random genomic background probes); higher = stronger binding; sequences stand for … in GC…GCGATTGACAGCGTAGAATGAAGG
[1] = tested on: FXR:RXRa (NR concentration 270 nM, RXRa partner concentration 90 nM)
Method in brief: (§1)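 Regression normalization was applied to scanned fluorescence from custom Agilent 4×180K protein-binding microarrays. Before scanning, arrays were incubated 1 h with ligand-free nuclear receptor dimers, and binding was detected with antibodies against each partner (one per run). Binding z-scores use the random background probes as reference.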

[2] = tested on: LXRa:RXRa (NR concentration 270 nM, RXRa partner concentration 90 nM)
Method in brief: as §1

[3] = tested on: LXRa homodimer (NR concentration 270 nM)
Method in brief: as §1

[4] = tested on: LXRb:RXRa (NR concentration 270 nM, RXRa partner concentration 90 nM)
Method in brief: as §1

[5] = tested on: LXRb homodimer (NR concentration 270 nM)
Method in brief: as §1

[6] = tested on: PPARa:RXRa (NR concentration 270 nM, RXRa partner concentration 90 nM)
Method in brief: as §1

[7] = tested on: PPARg:RXRa (NR concentration 180 nM, RXRa partner concentration 90 nM)
Method in brief: as §1

[8] = tested on: PPARg:RXRa 270nM:90nM, anti-RXR (NR concentration 270 nM, RXRa partner concentration 90 nM)
Method in brief: as §1

[9] = tested on: PPARg:RXRa 30nM:10nM, anti-RXR (NR concentration 30 nM, RXRa partner concentration 10 nM)
Method in brief: as §1

[10] = tested on: PPARg:RXRa 90nM:30nM, anti-RXR (NR concentration 90 nM, RXRa partner concentration 30 nM)
Method in brief: as §1

[11] = tested on: PPARg:RXRa DBDmut IVT, anti-RXR (DBD mutation: RXRa K156A/R161A, NR concentration 270 nM, RXRa partner concentration 90 nM)
Method in brief: as §1

[12] = tested on: PPARg:RXRa IVT, anti-PPARg (NR concentration 270 nM, RXRa partner concentration 90 nM)
Method in brief: as §1

[13] = tested on: PPARg DBDmut:RXRa IVT, anti-PPARg (DBD mutation: PPARg1 K132A/R137A, NR concentration 270 nM, RXRa partner concentration 90 nM)
Method in brief: as §1

[14] = tested on: PPARg DBDmut IVT, anti-PPARg (DBD mutation: PPARg1 K132A/R137A, NR concentration 270 nM)
Method in brief: as §1

[15] = tested on: PPARg homodimer (NR concentration 180 nM)
Method in brief: as §1

[16] = tested on: PXR:RXRa (NR concentration 270 nM, RXRa partner concentration 90 nM)
Method in brief: as §1

[17] = tested on: PXR homodimer (NR concentration 270 nM)
Method in brief: as §1

[18] = tested on: RARa:RXR (NR concentration 270 nM, RXRa partner concentration 90 nM)
Method in brief: as §1

[19] = tested on: RARa homodimer (NR concentration 270 nM)
Method in brief: as §1

[20] = tested on: RARb:RXRa (NR concentration 270 nM, RXRa partner concentration 90 nM)
Method in brief: as §1

| Sequence | PBM binding z-score [1] | PBM binding z-score [2] | PBM binding z-score [3] | PBM binding z-score [4] | PBM binding z-score [5] | PBM binding z-score [6] | PBM binding z-score [7] | PBM binding z-score [8] | PBM binding z-score [9] | PBM binding z-score [10] | PBM binding z-score [11] | PBM binding z-score [12] | PBM binding z-score [13] | PBM binding z-score [14] | PBM binding z-score [15] | PBM binding z-score [16] | PBM binding z-score [17] | PBM binding z-score [18] | PBM binding z-score [19] | PBM binding z-score [20] |
| --- | --- | --- | --- | --- | --- | --- | --- | --- | --- | --- | --- | --- | --- | --- | --- | --- | --- | --- | --- | --- |
| CGTCCAAGGTCTGAGAGGTCAGTGAATGCCGAGT | 1.6 | 1.76 | 0.726 | 1.58 | -0.51 | 2.29 | -0.0569 | 0.729 | -0.614 | -0.154 | 0.28 | 0.77 | -0.424 | -1.57 | 1.81 | 2.94 | 1.65 | 2.79 | 0.0831 | 3.24 |
| CGAACTAGGTCAAGGAGAGTGAATCTCCGCACGC | 2.98 | 1.99 | -0.412 | 1.17 | -0.521 | 4.25 | 7.01 | 6.29 | 3.34 | 5.99 | 8.29 | 7.9 | 1.48 | 0.243 | 0.896 | 0.744 | -0.41 | 1.44 | -0.0147 | 3.74 |
| ACGGACAGGTGATGAAGGTAACTCAGGCTATCAT | 0.169 | -0.084 | -0.0768 | 0.109 | -0.152 | 0.276 | 0.712 | 0.0307 | 0.33 | 0.172 | 0.288 | 0.365 | 0.082 | 0.0676 | 0.411 | 0.11 | 0.211 | 0.174 | 0.939 | 0.745 |
| AGAATGAGGTTATACGTAGATTAGGGAAGAAAGT | 2.38 | 1.89 | 0.103 | 1.74 | 0.111 | 3.21 | 2.37 | 2.4 | 0.937 | 1.76 | 3.81 | 2.24 | 1.48 | 1 | 0.912 | 1.38 | 0.713 | 1.72 | 0.516 | 1.63 |
| ATATGTAGGTTACATCCGGGTCATTCCGGCTATG | 1.93 | 4.16 | 1.81 | 2.68 | 0.955 | 4.37 | 5.96 | 5.25 | 2.7 | 4.37 | 7.45 | 7.39 | 4.71 | 3.42 | 2.43 | 3.36 | 1.56 | 3.56 | 0.832 | 2.14 |
| CCTTACGGGTCAAGGTTACAGCACGGGTGGTACG | 5.94 | 3.96 | 0.209 | 2.99 | -0.186 | 5.24 | 5.13 | 5.27 | 2.14 | 3.87 | 2.05 | 3.96 | 0.601 | -0.0526 | 1.7 | 3.4 | -0.0469 | 4.47 | 0.176 | 4.45 |
| CCTGCTACGTCAATGGTCAGCTAAAGCAGCTCGC | -0.5 | -0.409 | -0.45 | -0.531 | -0.36 | -0.295 | -0.37 | -0.498 | -0.833 | -0.566 | 0.218 | -0.566 | -1.15 | -0.483 | -0.41 | -0.469 | -0.413 | -0.14 | -0.629 | 0.0938 |
| TGAATGAGGTAAAAGATCAGGGAACGTGGCGTCG | 0.359 | -0.0204 | -0.712 | -0.13 | -0.307 | 2.5 | 3.68 | 5.02 | 3.41 | 5.53 | 0.669 | 2.02 | 0.836 | -0.202 | 0.305 | -0.0852 | -0.139 | 0.545 | -0.524 | 0.0467 |
| GCTAGCAGGCCATTTGGGTCAGTCAATGACGGGC | -0.0631 | -0.302 | -0.489 | -0.399 | -1.6 | 0.666 | 0.221 | -0.137 | -0.663 | -0.371 | 1.4 | 1.05 | -0.511 | -1.16 | -0.0651 | -0.047 | 0.065 | 0.213 | -1.59 | 1.12 |
| AGATGTAGGTTAGCTGGGGTCATTCAGACTAGGC | 4.46 | 5.57 | 2.58 | 4.53 | 1.17 | 4.85 | 5.03 | 4.61 | 2.17 | 3.72 | 5.87 | 5.76 | 1.86 | 0.481 | 2.31 | 6.19 | 3.97 | 5.41 | 0.958 | 3 |
| GCTGCTAGGTCATCTGATGGTCAGCTAAAGCTCG | 3.98 | 3.02 | 0.182 | 2.03 | 0.0879 | 3.39 | 1.96 | 2.82 | 0.263 | 1.59 | 3.87 | 3.44 | -0.368 | -0.142 | 0.777 | 1.71 | -0.679 | 2.64 | -0.43 | 4.07 |
| CCAAGCAGGCCAATCTGGGTCACTCAAGGCTTGA | 0.754 | 1.79 | -0.345 | 0.979 | -1.19 | 3.45 | 2.46 | 2.55 | 0.227 | 1.63 | 4.53 | 4.91 | 0.213 | -1.24 | 0.382 | 1.26 | -0.284 | 1.71 | -1.17 | 1.62 |
| AATATAGGGTCACTAGGCCAGAGTAGGTACGAAT | 6.26 | 5.13 | 0.894 | 4.07 | 0.704 | 5.67 | 8.45 | 6.68 | 3.94 | 5.68 | 5.21 | 6.14 | 2.32 | 1.64 | 2.41 | 3.05 | 0.508 | 4.66 | 0.81 | 4.11 |
| TCTCGGAGGACACGAAAGCTCAGAGCTCGACATC | 0.278 | -0.178 | -0.494 | -0.291 | -1.33 | 0.0148 | 0.133 | 0.762 | 2.01 | 1.21 | 1.28 | 0.237 | -0.991 | -1.02 | -0.895 | -0.392 | -0.855 | -0.157 | -0.395 | 1.31 |
| CATACTGGGCCATTCAGAGGTCATTGATCATATG | 3.03 | 4.44 | 6.31 | 3.86 | 0.861 | 3.77 | 2.37 | 3.13 | 1.18 | 2.26 | 3.86 | 3.89 | 1.19 | 0.509 | 2.57 | 4.82 | 2.58 | 4.36 | 0.758 | 3.14 |
